BRCA1 expr act: increases BRCA1 expression; MCF7-BRCA1-FFLuc reporter, luminescence, 48 h; response scale: scaled: vehicle 0%, 10 µM genistein 100%; Potency, µM (doses to about 46.1 µM), usual class: activators; hit rate 1.1% among 380,000; AID 624202; further: nearly all actives have a fitted effect of over 80% in size
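MCF7-BRCA1-FFLuc cells, 2000/well in phenol-red-free MEM, attached 2 h then treated 48 h at 37 C. Luciferase luminescence read 15 min after reagent; normalized to genistein maximum activation (10microM) and DMSO, concentration-response fitted.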
IL-2 act: IL-2 activation; IL-2 activation reporter assay, cell-based qHTS; stimulated with anti-CD3/CD4/CD28 beads; in transgenic mouse T cells; activation, % (series mostly up to about 46 µM); hit rate 0.065% among 360,000; AID 652025; in the data active means activation above about 50%; inconclusive means mostly about 30% to 49%
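Quantitative HTS in unstimulated transgenic mouse T cells, with memory T cells as non-tolerant control and PMA/ionomycin as tolerance-bypass control. Compound pretreatment lasted 60 minutes before 18 h bead stimulation; EGFP/DsRed fluorescence read.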
Nrf2 ARE act: activates Nrf2 signaling. AREc32 ARE-luciferase reporter (MCF7-derived line), luminescence, 24 h. hit rate 0.31% among 410,000. Potency, µM (highest dose often 46.1 µM), usual class: activators. AID 624171; further: nearly all actives have a fitted effect of over 65% in size
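Reporter line AREc32 (ARE-Fluc), seeded overnight in OPTI-MEM with 5% FBS; compound pin-transferred, 24 hr at 37 deg C, 5% CO2; luminescent read-out.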
ELG1 DNA repair: ELG1-dependent DNA repair inhibition; HEK293T ELG1-luciferase reporter, luminescence, 16 h; DNA damage induced by 5-fluorouridine; Potency, µM (series often up to 46.1 µM), most hits filed as inhibitors; hit rate 2.3% among 330,000; further: nearly all actives have a fitted effect of over 55% in size
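Overnight (16 hr) co-exposure of 2,000 cells/well to 5-fluorouridine and compound at 37 °C preceded detection. Luciferase was quantified via ONE-Glo luminescence; loss of signal denotes inhibition.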
Each line names hits and unclear results; the compound was inactive in the other large screens. Most compounds without a hit are left out; they make up all but 3.1% or so of the library. Unless noted, the call rests on the fitted dose curve; in most records, active means well fitted curve in the direction sought with a large enough effect; inconclusive means small, poorly fitted or top-dose-only effect, or another doubt; inactive means no such curve, though single readings can be large; an effect the other way counts as inactive or inconclusive.

COc1ccc(Cn2c(SCc3ccc(C(=O)NCc4cccs4)cc3)nc3ccncc32)cc1	none (no result: BRCA1 expr act, IL-2 act, ELG1 DNA repair)
O=C(NC(=S)Nc1cccnc1Cl)c1ccc(F)cc1	BRCA1 expr act 10µM, ELG1 DNA repair inconclusive
Cn1c(=O)c2c(SCC(=O)NCc3ccco3)nc(-c3ccccc3)nc2n(C)c1=O	none (no result: BRCA1 expr act, IL-2 act, ELG1 DNA repair)
CCCNC(=O)c1ccccc1NC(=O)c1ccccc1N(C)S(=O)(=O)c1ccc(C)cc1	ELG1 DNA repair 23µM
O=C(c1ccc(Cl)c(S(=O)(=O)N2CCCCC2)c1)N1CCN(c2ccccc2)CC1	ELG1 DNA repair inconclusive
O=C(COc1ccc(F)cc1)Nc1nc2c(s1)CCCC2	BRCA1 expr act 13µM, ELG1 DNA repair inconclusive
O=C(CCc1ccccc1)NCc1nc2cccnc2n1Cc1ccc(F)cc1	none (no result: BRCA1 expr act, IL-2 act, ELG1 DNA repair)
Nc1c(C(=O)N/N=C/c2ccccc2Cl)oc2nc(-c3ccccc3)cc(-c3ccco3)c12	ELG1 DNA repair inconclusive
O=C(NCc1cccc(Br)c1)c1cnn(-c2ccc(F)cc2)c1-n1cccc1	none (no result: IL-2 act, ELG1 DNA repair)
O=C(O)CCc1ccc(-c2ccccc2)n1-c1cccc(Br)c1	none (no result: BRCA1 expr act, IL-2 act, ELG1 DNA repair)
COc1cc2c(cc1OC)CN(C(=O)/C=C/c1ccccc1[N+](=O)[O-])CC2	ELG1 DNA repair 13µM
COc1ccc(/C=N/OCC(=O)N=Nc2c(O)[nH]c3ccc(Br)cc23)cc1OC	ELG1 DNA repair 13µM
CCN(CC)C(=O)[C@H]1C[C@H](CC(=O)NCc2ccco2)C(=O)N2CCc3c([nH]c4cc(-c5ccco5)ccc34)[C@]12C	ELG1 DNA repair 18µM
CC(C)NC(=O)N(C)C[C@@H]1Oc2c(NC(=O)C3CCOCC3)cccc2C(=O)N([C@@H](C)CO)C[C@H]1C	none
CCCNC(=O)c1ccccc1NC(=O)c1ccccc1N(C)S(C)(=O)=O	none
Cc1c(C(=O)N2CCN(c3ccccn3)CC2)sc2ncnc(N3CCN(c4ccccc4)CC3)c12	none (no result: ELG1 DNA repair)
C=C(C)CNC(=S)Nc1nc2c(cc1C(=O)OCC)CCCC2	BRCA1 expr act 7.1µM, ELG1 DNA repair inconclusive
C=CCn1c(SCC(=O)c2cc(C)n(Cc3cccs3)c2C)nnc1-c1ccncc1	ELG1 DNA repair 16.4µM
CCOC(=O)c1c(NC(=O)COC(=O)Cc2ccccc2[N+](=O)[O-])sc(C(=O)N(C)C)c1C	none
O=S1(=O)C=C(Sc2nnc(-c3ccccc3)o2)c2ccccc21	Nrf2 ARE act inconclusive, ELG1 DNA repair 16µM
Cc1ccc(NC(=O)COC(=O)c2cccc3c2C(=O)c2ccccc2C3=O)c(C)c1	ELG1 DNA repair 10µM
O=C1c2ccccc2C(=O)c2c(Nc3ccc(CCO)cc3)ccc(O)c21	Nrf2 ARE act 4µM, ELG1 DNA repair 15µM
COC(=O)c1ccccc1NC(=O)c1cnn2c1NC(=C1CC1)C=C2C(F)F	none (no result: IL-2 act, Nrf2 ARE act, ELG1 DNA repair)
COc1cccc(NC(=O)c2ccc3nc(C)c(N(C)Cc4ccc(NC(C)=O)cc4)n3c2)c1	none (no result: ELG1 DNA repair)
COc1ccc(NC(=O)C2=C(C)Nc3ncnn3C2c2ccc[nH]2)cc1 (stereo unspecified)	none (no result: IL-2 act, ELG1 DNA repair)
Cc1cc(/C=C2/NC(=O)N(c3ccccc3)C2=O)c(C)n1-c1cccnc1	BRCA1 expr act 1.3µM, ELG1 DNA repair inconclusive
COc1ccc(-c2ccc(C(=O)Nc3cccc(N(C)C)c3)c3occc23)c(C)c1	BRCA1 expr act 2.51µM (no result: ELG1 DNA repair)
Cc1nn2c(-c3ccccc3)nnc2c2ccccc12	Nrf2 ARE act 4µM, ELG1 DNA repair inconclusive
O=C(OCc1cn([C@H]2C[C@H](c3ccccc3)N(Cc3cccs3)C[C@@H]2O)nn1)c1ccccc1	none (no result: ELG1 DNA repair)
CC(C)OC(=O)c1cc2c(ccn2C)n1CC(=O)N1CCC(Cc2ccccc2)CC1	none
COc1ccccc1NC(=O)c1oc2ccccc2c1NC(=O)Cc1ccccc1	none (no result: BRCA1 expr act, IL-2 act, ELG1 DNA repair)
COc1ccc(COc2cc(-c3cccc(OC)c3)nc3ccc(NC(=O)c4ccccc4)cc23)cc1	ELG1 DNA repair 6.5µM
O=C(Cn1c(=O)oc2cc(S(=O)(=O)N3CCCCCC3)ccc21)Nc1cccc(C(F)(F)F)c1	none (no result: BRCA1 expr act, IL-2 act, ELG1 DNA repair)
CCCCN(Cc1cccs1)S(=O)(=O)c1cc(-c2cc(C)no2)ccc1C	none (no result: BRCA1 expr act, IL-2 act, ELG1 DNA repair)
O=C1c2cccc3cccc(c23)C(=O)N1CCN1CCN(C(=S)Nc2ccc(Cl)cc2)CC1	none
Oc1cccc(C=NNc2ccccn2)c1	Nrf2 ARE act 12.6µM (no result: ELG1 DNA repair)
CC(C)(C)c1ccc(S(=O)(=O)c2cn(CC(=O)Nc3ccccc3)c3ccccc3c2=O)cc1	none (no result: IL-2 act, ELG1 DNA repair)
O=C(Nc1cccc([N+](=O)[O-])c1)c1ccc2c(c1)OCCO2	BRCA1 expr act 13µM, ELG1 DNA repair inconclusive
N=c1c(C(=O)NC2CCCCC2)cc2c(=O)n3ccccc3nc2n1Cc1ccc(F)cc1	ELG1 DNA repair 8.2µM
CCOC(=O)c1c(NC(=O)c2ccoc2C)sc(C(=O)N(C)C)c1C	ELG1 DNA repair 7.31µM
COc1ccc(-c2coc3c(C(=O)Nc4cccnc4)cccc23)c(C)c1	BRCA1 expr act inconclusive (no result: ELG1 DNA repair)
O=S(=O)(c1ccccc1)N1CCN(c2nnc(-c3ccccc3)c3ccccc23)CC1	ELG1 DNA repair 23.1µM
COc1ccc(CN2CCN(C(=O)c3ccc(S(=O)(=O)N4CCCCCC4)cc3)CC2)cc1	ELG1 DNA repair 10.3µM
Oc1ccccc1/C=N/N1CCN(c2ccccn2)CC1	BRCA1 expr act 10µM, ELG1 DNA repair inconclusive
COc1cccc(/C=N/Nc2ncnc(Cl)c2N)c1O	none
CCOC(=O)c1c(NC(=O)COC(=O)c2ccccc2NC)sc(C(=O)N(C)C)c1C	ELG1 DNA repair 18.3µM
CCc1ccc(C(=O)c2cn(CC(=O)Nc3ccc4c(c3)OCCO4)c3ccc(C)cc3c2=O)cc1	none (no result: IL-2 act, ELG1 DNA repair)
CN(C)c1ccc(/C=C2/CCc3ccccc32)cc1	none (no result: IL-2 act, Nrf2 ARE act, ELG1 DNA repair)
COc1ccc(Cl)cc1NC(=O)c1ncn(-c2ccccc2)n1	Nrf2 ARE act 8.91µM (no result: BRCA1 expr act, IL-2 act, ELG1 DNA repair)
Cc1cc(C)c(C(=O)/C=C/c2cccc3ccccc23)c(=O)[nH]1	ELG1 DNA repair 15µM
CC(=O)c1ccc(-c2cccc(-c3nc4ccccn4c3NC3CCCCC3)c2)cc1	ELG1 DNA repair 3.5µM
COc1ccccc1C(O)Cc1nc2ccccc2n1C (stereo unspecified)	BRCA1 expr act 10µM, ELG1 DNA repair inconclusive
C=CCC[C@H](Cc1ccc(F)cc1)C(=O)OC[C@H](Cc1c[nH]c2ccccc12)NC(=O)[C@@H](CC=C)CC(=O)N(CCO)Cc1ccccc1	ELG1 DNA repair 23.1µM
Cc1occc1C(=O)NCCCc1ccccc1	BRCA1 expr act 13µM, ELG1 DNA repair inconclusive
COc1cc(S(=O)(=O)N(C)C)ccc1Br	none
C[C@H](CO)N1C[C@H](C)[C@@H](CN(C)S(=O)(=O)c2ccc(F)cc2)Oc2ccc(NC(=O)Nc3ccc(C(F)(F)F)cc3)cc2C1=O	ELG1 DNA repair 21µM
